This note sets out measurements from PubChem BioAssay AID488890 (Southern Research Specialized Biocontainment Screening …, 2010).

Structures are written as SMILES. Among all 320,000 compounds or so, about 1,300 (0.41%) were called active. Roughly 3% stayed inconclusive and do not appear here. The rule behind the calls is not given here. Only a sample is shown. Results with a measured potency or affinity are listed apart.

Usually inhibition stands for the relative decrease from the control value, in per cent.

The test is described as follows: growth inhibition of non-replicating M. tuberculosis (AID 488890).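 Note: plate controls were DMSO cells for no effect and high antibiotic wells for full effect.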 The note with it: Mycobacterium tuberculosis non-replicating, at 25 µM, stronger effect = higher value.
Take `NC(=O)C1CCCN1` (stereo unspecified): the inhibition stood at 3.98%.
Next, `CC1(C)CC(=O)c2cnc(NCC3CCCO3)nc2C1` (stereo unspecified): -8.53%.
Turning to `COC(=O)CSc1nnc2c3c4c(sc3nc(-n3nc(C)cc3C)n12)COC(C)(C)C4`, the inhibition turned out to be 0.76%.
Turning to `O=C1c2ccccc2C(=O)N1CCC#Cc1ccc2cc(CCCO)oc(=O)c2c1`, the inhibition came out at 12.8%.
As for `O=C(Nc1ccccn1)c1ccc(COc2ccccc2Cl)o1`, the inhibition amounted to 72.4%.
On to `CCOc1ccc(OCc2ccc(C(=O)O)o2)cc1`, for which the inhibition came to 18.9%.
Take `O=C(c1ccc(COc2ccccc2Cl)o1)N1CCCC1`: the inhibition was -8.31%.
As to `CCc1ccc(OCc2ccc(C(=O)NCc3ccccn3)o2)cc1`, the inhibition turned out to be 64.5%.
In the case of `N/C(=N\N=C\c1cccs1)SC1CC(=O)N(c2ccc(Br)cc2)C1=O` (stereo unspecified), the inhibition amounted to 7.06%.
With `Cc1cc(C(=O)N/N=C/c2c[nH]c3ccccc23)c(C)o1`, the inhibition came out at 4.64%.
In the case of `Cc1cccc(C)c1NC(=O)Cc1cccs1`, the inhibition was determined as 3.18%.
Consider `Cc1cc(C)c2nc(SC3CCOC3=O)cc(C)c2c1` (stereo unspecified), for which the inhibition amounted to 0.02%.
For `CC12CCC(C/C1=N\OC(=O)c1c(F)cccc1F)C2(C)C` (stereo unspecified), the inhibition is -9.61%.
On to `CC(=O)Nc1ccc(Oc2nc(C(F)(F)F)nc3ccccc23)cc1`, for which the inhibition stood at 1.04%.
Next, `COCC1CCCCN1Cc1cn(-c2ccccc2)nc1-c1ccc2c(c1)OCO2` (stereo unspecified): 0.23%; `CSc1ccccc1NC(=O)c1ccc(N2CCCC2=O)cc1`: 7.7%; `C=CCN=C1NN=C(c2cc(C)n(CC=C)c2C)CS1`: -5.39%.
Turning to `C=CCn1c(C)cc(C2=NNC(=NC(C)(C)C)SC2)c1C`, the inhibition was found to be 27%.
Next, `Cc1cccc(NC(=O)c2cc3cc([N+](=O)[O-])ccc3s2)n1`: 16.8%; `Cc1cccc(C)c1NC(=O)c1ccc([N+](=O)[O-])s1`: 67%.
`CN(C)NC(=O)c1ccc([N+](=O)[O-])s1`: the inhibition came to 11.4%.
Next, `O=C(Nc1ccccc1F)c1cc(C(=O)Nc2ccccc2F)cc([N+](=O)[O-])c1`: 5.63%; `Cc1ccnc(NS(=O)(=O)c2ccc(NC(=O)c3ccc(Cl)cc3[N+](=O)[O-])cc2)n1`: -0.5%.
Next, `CC(=O)Nc1ccc(S(=O)(=O)Nc2nccc(C)n2)cc1`: 20.2%; `O=c1[nH]c2c(c(=O)n1C1CCCCC1)CCC2`: -6.62%; `COC(=O)c1cccc(CSc2nnc(-c3ccco3)n2-c2ccccc2)c1`: 24%.
Next, `C=CCC(C=C)S(=O)(=O)c1ccc(C)cc1` (stereo unspecified): -2.81%; `CCCCCC1CC(/C(C)=N/NC(N)=O)OC1=O` (stereo unspecified): 9.08%; `Cc1noc(C)c1COC(=O)c1ccc(-c2nc3ccccc3s2)s1`: 9.44%.
Consider `CCNC(=O)COC(=O)c1cc(C)nc2ccccc12`, for which the inhibition is -1.86%.
As to `O=C(c1ccc(-c2nc3ccccc3s2)s1)N1CCOCC1`, the inhibition was -4.2%.
With `CCN1CCN(C(=O)c2ccc(-c3nc4ccccc4s3)s2)CC1` the figure was -3.89%; with `COCCNC(=O)COC(=O)CSCc1nc2ccccc2s1`, -4.84%.
With `COCCNC(=O)c1nc2ccccc2s1` the figure was 52.5%; with `O=S(=O)(Nc1ccc2cn[nH]c2c1)c1ccc(C(F)(F)F)cc1`, 21.1%; with `Cc1occc1C(=O)N/N=C/c1cccnc1`, -3.52%.
Turning to `Cc1ccc(S(=O)(=O)NCc2ccccc2)cc1C(=O)NCCc1ccc(S(N)(=O)=O)cc1`, the inhibition is -1.65%.
Next, `CSc1ncc(CN2CCN(C3CCCC3)C(CCO)C2)cn1` (stereo unspecified): 6.95%; `Cc1cc2oc(=O)cc(CN(C)Cc3cccc(F)c3)c2cc1C`: 12.8%; `Cc1ccc(/C=C/C(=O)O)cc1S(=O)(=O)NCCCO`: -0.14%.
Next, `CCOc1cc(/C=N/NC(=O)Cn2nc([N+](=O)[O-])cc2C)cc(Br)c1OCc1ccccc1C`: -2.93%; `Cc1cc(C)nc(NN2C(=O)C=CC2=O)n1`: -13.2%; `C=CCC1(CC=C)CCCN1C(=O)CC1C(=O)NCCN1Cc1cccc(OC)c1OC` (stereo unspecified): -15.7%.
With `COC(=O)c1ccc(NC(=O)c2cccc(NC(=O)c3ccccc3)c2)cc1` the figure was 32%; with `CC1(C)CC2CC(C)(CN2C(=O)COC(=O)c2cccnc2Cl)C1` (stereo unspecified), 14.2%.
Take `O=C(Nc1c2c(nn1-c1ccc(F)cc1)CS(=O)(=O)C2)C1CCCC1`: the inhibition was -10.4%.
On to `COc1cccc(OCCc2c(C)n[nH]c2C)c1`, for which the inhibition was found to be 30.4%.
`COc1ccc(OCCCCc2c(C)n[nH]c2C)cc1`: the inhibition was 78.2%.
Next, `Cc1n[nH]c(C)c1CCCCOc1ccccc1`: 78.1%; `COc1ccc(OCCCc2c(C)n[nH]c2C)cc1`: -13.9%; `Cc1ccc2c(c1)N(C(=O)CCC(=O)Nc1ccccc1Br)CC(C)O2` (stereo unspecified): -2.28%.
Take `CCOC(=O)N1CCN(C(=O)C2c3cc(OC)c(OC)cc3C(=O)N3CCc4ccccc4C23)CC1` (stereo unspecified): the inhibition is -11.4%.
As to `CC(=O)C1=C(C)Nc2ncnn2C1c1ccc(O)cc1` (stereo unspecified), the inhibition is -8.89%.
Next, `O=C(COC(=O)/C=C/c1ccc(F)cc1)Nc1cccc(S(=O)(=O)N2CCCC2)c1`: 17.9%.
Next, `CC(=O)Nc1ccc(S(=O)(=O)n2cnc(C)c2)cc1`: -2.83%; `Cc1ccc2nnc(Cl)n2n1`: -5.68%.
Next, `FC(F)(Cl)c1nnc2ccc(Sc3ccccn3)nn12`: -6.69%.
`FC(F)(F)c1nnc2ccc(N3CCCC3)nn12`: the inhibition came to 1.54%.
Turning to `FC(F)(F)c1nnc2ccc(N3CCCCCC3)nn12`, the inhibition came out at 8.69%.
Regarding `Clc1ccc2nncn2n1`, the inhibition is 1.77%.
Next, `FC(F)(F)c1nnc2ccc(N3CCCCC3)nn12`: -3.88%.
With `Cc1cc(C)c2nc(NNC(=O)c3ccc(S(=O)(=O)N4CCCC(C)C4)cc3)sc2c1` (stereo unspecified) the figure was -16.4%.
On to `COc1ccccc1NC(=O)c1ccc(CSc2ccccc2)o1`, for which the inhibition worked out at 68.3%.
Next, `O=C(Nc1ccc(F)cc1)c1ccc(CSc2ccccc2)o1`: 77.5%.
With `CN1CCN(c2nc3c(c(=O)[nH]c(=O)n3C)n2Cc2ccccc2F)CC1` the figure was -2.87%; with `CC1=C/C(=N\OC(=O)/C=C/c2ccccc2)C(C)=CC1=O`, 54.5%.
Next, `COc1ccc(S(=O)(=O)/N=C2/C=CC(=O)C(C)=C2C)cc1`: 24.9%; `Cc1ccc(S(=O)(=O)ON=C2CCN(S(=O)(=O)c3ccccc3)CC2)cc1`: -9.7%.
As to `Cc1ccc2c(c1)/C(=N/OS(=O)(=O)c1ccccc1)CCS2`, the inhibition came to 1.31%.
With `CC(Cc1cccnc1)NC(=O)c1cc(COc2ccc(F)cc2Cl)on1` (stereo unspecified) the figure was 15.8%.
`CCN(CC)c1ccc(S(=O)(=O)N2CCOCC2)cc1NC(=O)CNCc1ccccc1`: the inhibition was -9.09%.
`Nc1nonc1C(=O)NCCN=Cc1ccccc1O`: the inhibition was -0.48%.
With `COc1cccc(C=NCCNC(=O)c2nonc2N)c1O` the figure was -21.9%; with `COc1ccccc1C1C(C(=O)c2ccco2)=C(O)C(=O)N1c1cc(C)on1` (stereo unspecified), 16.5%.
Turning to `CN1C(=O)Cn2c1nc1ccccc12`, the inhibition is -4.7%.
Turning to `COc1cc(/C=N/NC(=O)CCC(=O)Nc2ccc(C)cc2)ccc1O`, the inhibition worked out at 2.61%.
For the compound `C=CCn1c(CCNC(=O)c2cccs2)nnc1SCC(=O)Nc1cccc(Cl)c1C`, the inhibition is 40.6%.
With `Cc1ccc(C)c(NC(=O)CN(C)C(=O)CN2C(=O)NC3(CCc4ccccc43)C2=O)c1` (stereo unspecified), the inhibition came to 18.4%.
Next, `Cc1ccc2cccc(NS(=O)(=O)c3ccccc3)c2n1`: 64.3%; `Cc1cc(C)n(-c2cccc3cccnc23)n1`: -3.86%; `CCOC(=O)N1CCC(NC(=O)C2CCN(C(=O)c3cc4oc(C)cc4n3Cc3c(F)cccc3Cl)CC2)CC1`: 5.49%.
Next, `CCc1nc2nc(C)c(NS(=O)(=O)c3cccs3)c(=O)n2[nH]1`: -14.6%; `COCc1nnc(NC(=O)c2sc3ccccc3c2Cl)s1`: 37.3%.
In the case of `Cc1cnc(NC(=O)c2sc3ccccc3c2Cl)s1`, the inhibition is -6.31%.
Turning to `NC(=O)COC(=O)CNC(=O)c1sc2ccccc2c1Cl`, the inhibition came out at 8.7%.
On to `NC(=O)NC(=O)COC(=O)c1sc2ccccc2c1Cl`, for which the inhibition was determined as 1.75%.
On to `CN(C(=O)COC(=O)c1n[nH]c(=O)c2ccccc12)c1ccccc1`, for which the inhibition was -7.8%.
For the compound `Cc1cc(F)ccc1NC(=O)C1CCCO1` (stereo unspecified), the inhibition was -3.85%.
Next, `COc1ccc(NC(=O)NNC(=O)c2ccc3ccccc3c2)cc1OC`: -2.52%; `COc1ccc(/C=N\Nc2ccc([N+](=O)[O-])cc2[N+](=O)[O-])c(C(=O)O)c1OC`: 39.2%; `Nc1c(N(CCC2=CCCCC2)C(=O)c2ccc([N+](=O)[O-])o2)c(=O)[nH]c(=O)n1Cc1ccccc1`: 38.8%.
`N#CC/C(N)=N/NC(=O)CCCNc1ncc(C(F)(F)F)cc1Cl`: the inhibition came to 0.45%.
Consider `CCOc1ccc(Br)cc1/C(C)=N\NC1=NCCN1`, for which the inhibition was found to be 38%.
Consider `COc1ccc(Br)cc1/C(C)=N/NC1=NCCN1`, for which the inhibition is 21.5%.
Next, `O=C1Nc2c(c(=O)[nH]c(=O)n2-c2ccc(F)cc2)C1(NS(=O)(=O)c1ccccc1)C(F)(F)F` (stereo unspecified): -0.54%; `CCn1c(=O)c(C(=O)Nc2ncccc2O)c(O)c2ccccc21`: 23.7%.
Turning to `CCCn1c(=O)c(C(=O)Nc2ncccc2O)c(O)c2ccccc21`, the inhibition was 66.8%.
As to `CCn1c(=O)c(C(=O)Nc2ccccn2)c(O)c2ccccc21`, the inhibition was determined as 27.7%.
As to `CCCCCCn1c(=O)c(C(=O)Nc2ncccc2O)c(O)c2ccccc21`, the inhibition was found to be 67.8%.
For the compound `C/C(CC(=O)Nc1ccc(Cl)cc1Cl)=N\NC(=O)C(=O)NCCO`, the inhibition amounted to 24.8%.
For the compound `CCN(CC)C(=O)CSc1ccc(C(F)(F)F)cc1[N+](=O)[O-]`, the inhibition was -2.61%.
Regarding `CCOc1ccc(/C=N/NC(=S)NC2CC3CC2C2C=CCC32)cc1` (stereo unspecified), the inhibition was -7.06%.
Regarding `O=C(CNC(=O)c1[nH]cnc1C(=O)NC(c1ccccc1)c1ccccc1)OCc1ccccc1`, the inhibition is 44.5%.
With `Cc1nc(CNS(=O)(=O)c2ccccc2F)cs1`, the inhibition was -17.8%.
Next, `CCN(CCCNC(=O)C1c2ccccc2C(=O)N(CCOC)C1c1ccc(F)cc1)Cc1ccccc1` (stereo unspecified): 1.48%; `CC12CN3CC(C)(CN(C1)C3c1ccc([N+](=O)[O-])o1)C2=O` (stereo unspecified): 18.6%; `CCC12CN3CC(CC)(CN(C1)C3c1ccc([N+](=O)[O-])o1)C2=O` (stereo unspecified): 38.4%.
With `C/C(=N\NC(=O)c1ccc2c(c1)OCO2)c1ccc(C(=O)O)s1` the figure was -9.87%.
`COc1ccc(NC(=O)CN(C)C(=O)c2ccc(-c3ccccc3Cl)o2)cc1`: the inhibition was determined as 12.7%.
On to `CSc1nc(-c2ccco2)nn1C(=O)c1ccc(C)cc1`, for which the inhibition amounted to 8.76%.
`CC(C)(C)OC(=O)NCCc1nnc(SCc2ccc(Cl)cc2)o1`: the inhibition was 64.8%.
`CC(C)(C)OC(=O)NCCc1nnc(SCc2ccc(Cl)cc2Cl)o1`: the inhibition stood at 41.4%.
On to `CCOC(=O)c1nnc(-c2cccs2)nc1Oc1ccc(Cl)cc1`, for which the inhibition was -0.21%.
Take `COc1ccc(OC(=O)c2cn(C)nc2C(F)(F)F)cc1`: the inhibition amounted to 12.6%.
With `CCN(C/C=C/c1ccccc1OC)Cc1ccccc1`, the inhibition was 27.1%.
For the compound `CCCCN(CCCC)Cc1ccc(N)cc1`, the inhibition is 19.4%.
